According to ChEMBL document CHEMBL3433997, “St. Jude Leishmania screening dataset” (2016):

Key:
Type in all cases: functional
[1] = molecular target: Solute carrier family 2, facilitated glucose transporter member 1 (Homo sapiens) (UniProt P11166); test: ST_JUDE_LEISH: Cytotoxicity at 2uM final concentration against transgenic Leishmania Mexicana promastigotes LmGLUT1 that are glucose transport deficient and complemented with the human glucose transporter GLUT1. Activity is measured by DNA content using SYBR green in vitro
[2] = molecular target: Hexose transporter 1 (Plasmodium falciparum) (UniProt O97467); test: ST_JUDE_LEISH: Cytotoxicity at 2uM final concentration against transgenic Leishmania Mexicana promastigotes LmPfHT that are glucose transport deficient and complemented with the Plasmodium falciparum hexose transporter. Activity is measured by DNA content using SYBR green in vitro
[3] = molecular target: Glucose transporter (Leishmania mexicana) (UniProt O61059); test: ST_JUDE_LEISH: Cytotoxicity at 2uM final concentration against transgenic Leishmania Mexicana promastigotes LmGT2 that are glucose transport deficient and complemented with the L. Mexicana glucose transporter 2. Activity is measured by DNA content using SYBR green in vitro

Chain of Solute carrier family 2, facilitated glucose transporter member 1 (Homo sapiens) (P11166 whole entry): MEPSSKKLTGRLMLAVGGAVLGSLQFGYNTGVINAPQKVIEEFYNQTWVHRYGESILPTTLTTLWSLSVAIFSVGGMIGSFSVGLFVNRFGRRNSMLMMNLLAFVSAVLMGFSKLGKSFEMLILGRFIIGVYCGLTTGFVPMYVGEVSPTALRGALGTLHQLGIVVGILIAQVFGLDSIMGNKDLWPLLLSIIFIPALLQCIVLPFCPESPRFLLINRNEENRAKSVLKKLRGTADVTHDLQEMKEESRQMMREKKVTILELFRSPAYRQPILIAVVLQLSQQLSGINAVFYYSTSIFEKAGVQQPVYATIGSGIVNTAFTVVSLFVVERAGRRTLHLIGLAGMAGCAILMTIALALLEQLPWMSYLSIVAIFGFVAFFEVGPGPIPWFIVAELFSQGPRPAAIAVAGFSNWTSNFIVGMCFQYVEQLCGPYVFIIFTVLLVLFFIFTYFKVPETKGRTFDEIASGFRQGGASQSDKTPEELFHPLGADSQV

SMILES | inhibition [1] | inhibition [2] | inhibition [3]
CCCN(CCC)C(=S)N/N=C1/C(=O)Nc2ccccc21 | 0.67% | -0.6% | -4.34%
CC(=O)Nc1ccc2[nH]cc(C3CCN(CCC4CCN(C(=O)/C=C/c5ccc(Cl)c(Cl)c5)CC4)CC3)c2n1 | 0.57% | 0.67% | -1.33%
Cc1cccc2nc(-c3ccc(-c4ccc(NC(=O)C(C)CN(C)C)cc4)s3)[nH]c12 (stereo unspecified) | 4.89% | 6.11% | 3.65%
Cc1cc(=O)c(-c2ccc(OCc3ccc(OC(F)(F)F)cc3)cc2)c(C)[nH]1 | 7.02% | 4.41% | 2.08%
CN(C)Cc1ccc2cc(NC(=O)c3ccc(-c4ccc(Cl)cc4)cc3)ccc2n1 | 2.13% | 1.6% | 2.79%
Cc1cccc2nc(-c3ccc(-c4ccc(CN5CC(C)OC(C)C5)cc4)cc3)[nH]c12 (stereo unspecified) | 4.48% | 3.58% | 0.01%
CCc1ccccc1N1CCN(CCCCNC(=O)c2ccc(NC(=O)c3ccc(Cl)cc3)cc2)CC1 | 2.51% | 2.19% | 0.44%
Cc1cccc2nc(-c3cccc(-c4cccc(CN5CCC(CO)CC5)c4)c3)[nH]c12 | 9.53% | 8.91% | 8.87%
Cc1cc(N[C@@H](Cc2ccccc2)C(=O)NCCCOC(C)C)nc(NCC2CCCCC2)n1 | 11.7% | 11.7% | 8.28%
COc1ccc(C2CCC(NCCCCNC(=O)c3ccc(NC(=O)c4ccc(Cl)cc4)cc3)CC2)cc1 (stereo unspecified) | 1.37% | 4.07% | 4.39%
CC1CCN(c2nc(C(=O)Nc3ccc(F)cc3C(F)(F)F)c(C(C)C)s2)CC1 | 1.3% | 2.16% | 2.29%
Cc1ccc(C(C)C)c(Oc2cnc(NC(CO)c3ccccc3)nc2N)c1 (stereo unspecified) | 9.07% | 8.83% | 8.45%
